Reference: PubChem BioAssay (EPA / NIEHS)
“And” between values parts separate entries of the source, which are not always exact repeats. Equal values may be shown once. Results filed as inconclusive are left out. The source made the active and inactive calls. How the source made its calls, unless noted: active means hit-call score of the fitted dose curve at least 0.9, where 1 is the maximum; inconclusive means response in the unintended direction; inactive means score below 0.9.

Tests used:
[1] = TOX21_p53_BLA_p2_viability: Viability Assessment in the Tox21 HCT-116 p53 Agonism Beta-lactamase Assay, Phase 2 (AID 2283591);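 further: actives lower the ATP signal meaning cytotoxicity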
In short: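 HCT116 p53-bla cells, 4000/well, dosed after 5 h plating (217-fold dilution of DMSO stocks) and incubated 16 h at 37C. Viability taken as cellular ATP by CellTiter-Glo luminescence after 30 min RT; signal loss marks cytotoxicity.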

[2] = target: Cellular tumor antigen p53 (Homo sapiens) (UniProt P04637); test: TOX21_p53_BLA_p2_ratio: Tox21 HCT-116 p53 Agonism Beta-lactamase Assay, Ratio, Phase 2 (AID 2283592)
Sequence of Cellular tumor antigen p53 (Homo sapiens) (P04637 whole entry, looked up): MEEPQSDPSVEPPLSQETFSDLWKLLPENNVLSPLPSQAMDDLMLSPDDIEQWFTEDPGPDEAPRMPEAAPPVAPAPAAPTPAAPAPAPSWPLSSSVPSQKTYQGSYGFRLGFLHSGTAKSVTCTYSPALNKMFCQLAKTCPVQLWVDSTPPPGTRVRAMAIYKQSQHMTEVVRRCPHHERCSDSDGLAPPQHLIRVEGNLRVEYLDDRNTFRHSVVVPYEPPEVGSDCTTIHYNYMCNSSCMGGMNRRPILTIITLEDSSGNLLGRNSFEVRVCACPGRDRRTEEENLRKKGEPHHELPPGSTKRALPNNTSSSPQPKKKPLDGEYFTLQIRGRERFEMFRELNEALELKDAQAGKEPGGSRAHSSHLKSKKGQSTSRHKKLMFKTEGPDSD
In short: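 Readout: blue/green (460/530 nm) FRET emission ratio after 2 h CCF4-AM loading at room temperature, excitation 405 nm. HCT116 p53 bla cells, 16 h compound exposure at 37C, 5% CO2; agonist direction fitted against DMSO baseline.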

[3] = TOX21_p53_BLA_p3_viability: Viability Assessment in the Tox21 HCT-116 p53 Agonism Beta-lactamase Assay, Phase 3 (AID 2283593);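 further: cells exposed to compound for 16 h before reading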
In short: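 HCT116 cells, 4000/well, dosed 5 h after plating by pin transfer (217-fold dilution from DMSO stock) and incubated 16 h at 37C, 5% CO2. Viability read as ATP luminescence with CellTiter-Glo after 30 min at room temperature.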

[4] = target: Cellular tumor antigen p53 (Homo sapiens) (UniProt P04637); test: TOX21_p53_BLA_p3_ratio: Tox21 HCT-116 p53 Agonism Beta-lactamase Assay, Ratio, Phase 3 (AID 2283596)
In short: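 Cells were seeded at 4000/well, rested 5 h at 37C, then dosed with DMSO compound solutions (217-fold dilution) for 16 h. CCF4-AM substrate was loaded for 2 h at room temperature, and the 460/530 nm emission ratio was fitted for gain of signal versus DMSO.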

[5] = TOX21_p53_BLA_p4_viability: Viability Assessment in the Tox21 HCT-116 p53 Agonism Beta-lactamase Assay, Phase 4 (AID 2283597);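 further: hits lower the luminescence signal meaning cytotoxicity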
In short: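 ATP content by CellTiter-Glo luminescence, 30 min RT, read after the beta-lactamase ratio step. Cells: HCT116, 4000/well, compound added after 5 h, exposure 16 h at 37C. Signal loss = reduced viability.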

[6] = target: Cellular tumor antigen p53 (Homo sapiens) (UniProt P04637); test: TOX21_p53_BLA_p5_ratio: Tox21 HCT-116 p53 Agonism Beta-lactamase Assay, Ratio, Phase 5 (AID 2283599)
In short: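 HCT-116 p53-bla cells (4000/well) plated 5 h, dosed with compound (217-fold DMSO dilution) for 16 h at 37 C; CCF4-AM substrate 2 h at room temperature. Activity is the 460/530 nm emission ratio (405 nm excitation), fitted in gain-of-signal direction versus DMSO.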

[7] = TOX21_p53_BLA_p5_viability: Viability Assessment in the Tox21 HCT-116 p53 Agonism Beta-lactamase Assay, Phase 5 (AID 2283600)
In short: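 ATP luminescence (CellTiter-Glo, 30 min, RT) served as the viability read-out, with loss of signal indicating cytotoxicity. Compounds in DMSO were pinned at a 217-fold dilution onto 4000 cells/well and incubated 16 h, 37C.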

[8] = ACEA_ER_AUC_viability: ACEA Biosciences xCELLigence Real-Time Cell Analysis on Estrogen Receptor Agonism for Viability (AID 2283782);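 further: hit means loss of impedance signal meaning reduced cell growth or viability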
In short: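 Read-out: real-time electrical impedance (RT-CES) area under curve, loss of signal taken as reduced viability, normalized to DMSO baseline. T-47D cells, charcoal-stripped serum medium, compounds up to 100 uM final, continuous exposure, 80 h.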

[9] = target: Thyroid hormone receptor alpha (Rattus norvegicus) + Thyroid hormone receptor beta (Rattus norvegicus) (UniProt P18113+P63059); test: TOX21_TR_LUC_GH3_Agonist_Followup: Tox21 GH3 Thyroid Hormone Receptor Agonism Luciferase Follow-Up Assay (AID 2283939)
Sequence of Thyroid hormone receptor alpha (Rattus norvegicus) + Thyroid hormone receptor beta (Rattus norvegicus) (P63059 whole entry, looked up): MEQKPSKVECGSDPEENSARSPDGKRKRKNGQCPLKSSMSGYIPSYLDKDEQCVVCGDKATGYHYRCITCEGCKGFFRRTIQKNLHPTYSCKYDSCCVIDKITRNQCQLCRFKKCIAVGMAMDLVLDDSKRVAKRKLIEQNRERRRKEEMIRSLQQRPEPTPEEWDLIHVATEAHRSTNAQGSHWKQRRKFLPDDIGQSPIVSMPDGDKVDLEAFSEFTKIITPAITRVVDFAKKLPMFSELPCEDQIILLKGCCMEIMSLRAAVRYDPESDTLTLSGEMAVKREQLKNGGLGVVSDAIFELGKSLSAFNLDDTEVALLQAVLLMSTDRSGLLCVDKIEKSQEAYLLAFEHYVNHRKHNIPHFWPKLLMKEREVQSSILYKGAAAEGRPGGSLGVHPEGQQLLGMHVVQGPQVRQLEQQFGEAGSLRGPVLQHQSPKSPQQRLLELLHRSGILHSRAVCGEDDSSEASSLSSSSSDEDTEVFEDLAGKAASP
Sequence of Thyroid hormone receptor alpha (Rattus norvegicus) + Thyroid hormone receptor beta (Rattus norvegicus) (P18113 whole entry, looked up): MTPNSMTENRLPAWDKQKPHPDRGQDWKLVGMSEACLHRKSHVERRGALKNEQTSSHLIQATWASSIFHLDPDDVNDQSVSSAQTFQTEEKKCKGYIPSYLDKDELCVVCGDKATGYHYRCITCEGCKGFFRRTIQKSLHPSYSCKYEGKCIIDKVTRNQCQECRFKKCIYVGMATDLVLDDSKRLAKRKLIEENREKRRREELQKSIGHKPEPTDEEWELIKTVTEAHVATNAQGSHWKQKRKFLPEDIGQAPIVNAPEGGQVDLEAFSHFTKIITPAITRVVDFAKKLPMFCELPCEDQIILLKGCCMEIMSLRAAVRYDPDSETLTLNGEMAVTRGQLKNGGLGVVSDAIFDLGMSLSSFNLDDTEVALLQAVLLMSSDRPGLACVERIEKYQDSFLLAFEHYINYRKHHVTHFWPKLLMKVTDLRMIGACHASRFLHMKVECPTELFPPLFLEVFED
In short: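 Agonist-mode confirmatory run: 15 concentrations (5 nM to 92 uM final) on GH3 rat pituitary cells, 24 h at 37C/5% CO2, T3 as positive control. Luminescence read with ONE-Glo after 30 min.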

THRA (gene 7067) = THRA (gene 7067) (UniProt P10827); test: TOX21_TRA_COA_Agonist_Followup_ratio: Tox21 Thyroid Hormone Receptor alpha Agonism through Coactivator Recruitment Follow-Up Assay, Ratio (AID 2283948; active means hit-call score of the fitted dose curve at least 0.9, where 1 is the maximum; inactive means score below 0.9)
Sequence of THRA (gene 7067) (P10827 whole entry, looked up, the tested form may be a part): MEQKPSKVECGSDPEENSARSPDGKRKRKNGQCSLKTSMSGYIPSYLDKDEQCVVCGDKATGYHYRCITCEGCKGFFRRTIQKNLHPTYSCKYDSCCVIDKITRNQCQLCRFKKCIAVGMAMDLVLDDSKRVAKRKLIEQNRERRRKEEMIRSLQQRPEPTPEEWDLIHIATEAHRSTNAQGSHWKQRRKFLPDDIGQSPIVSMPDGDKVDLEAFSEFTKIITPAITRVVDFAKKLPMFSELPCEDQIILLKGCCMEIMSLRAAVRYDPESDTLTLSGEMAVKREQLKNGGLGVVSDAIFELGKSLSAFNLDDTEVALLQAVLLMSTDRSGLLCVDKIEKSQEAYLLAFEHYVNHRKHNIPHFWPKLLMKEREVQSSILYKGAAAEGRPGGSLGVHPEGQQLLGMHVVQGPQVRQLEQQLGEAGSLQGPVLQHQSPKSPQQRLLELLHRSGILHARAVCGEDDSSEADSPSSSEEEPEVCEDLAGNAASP
In short: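 GST-TRa LBD 2.5 nM + 0.10% BSA + cpd; add fluorescein-SRC-2 200 nM, Tb-anti-GST 2 nM. TR-FRET ex 340, em 520/495 ratio. Norm: DMSO 0%, T3 100%; gain-of-signal fit.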

THRB (gene 7068) [10] = target: THRB (gene 7068) (UniProt P10828); test: TOX21_TRB_BLA_Agonist_Followup_ratio: Tox21 Thyroid Hormone Receptor beta Agonism Beta-lactamase (BLA) Follow-Up Assay, Ratio (AID 2283954)
Sequence of THRB (gene 7068) (P10828 whole entry, looked up, the tested form may be a part): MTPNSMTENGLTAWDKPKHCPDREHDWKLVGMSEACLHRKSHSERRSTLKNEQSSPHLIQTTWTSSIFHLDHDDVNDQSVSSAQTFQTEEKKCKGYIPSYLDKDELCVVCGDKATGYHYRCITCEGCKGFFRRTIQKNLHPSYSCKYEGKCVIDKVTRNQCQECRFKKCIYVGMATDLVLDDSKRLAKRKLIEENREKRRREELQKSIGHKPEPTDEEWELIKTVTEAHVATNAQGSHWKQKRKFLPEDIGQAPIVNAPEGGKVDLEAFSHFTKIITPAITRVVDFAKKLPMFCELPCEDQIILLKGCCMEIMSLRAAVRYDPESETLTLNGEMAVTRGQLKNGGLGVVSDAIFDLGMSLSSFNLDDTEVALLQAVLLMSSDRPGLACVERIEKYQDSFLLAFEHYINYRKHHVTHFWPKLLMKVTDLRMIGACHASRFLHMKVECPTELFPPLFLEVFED
In short: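 Agonist mode: compounds (11-point, triplicate) incubated 18 h with HEK293T cells carrying GAL4-DBD/human TRβ-LBD and UAS-β-lactamase. Blue/green (460/530 nm) FRET ratio read after 2 h CCF4-AM loading; CellTiter-Glo viability run in the same plates.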

THRB (gene 7068) [11] = target: THRB (gene 7068) (UniProt P10828); test: TOX21_TRB_COA_Agonist_Followup_ratio: Tox21 Thyroid Hormone Receptor beta Agonism through Coactivator Recruitment Follow-Up Assay, Ratio (AID 2283963; active means hit-call score of the fitted dose curve at least 0.9, where 1 is the maximum; inactive means score below 0.9)
In short: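 First, the GST-fused TRβ ligand-binding domain (5.0 nM) was incubated with test compound in 0.10% BSA. Next, fluorescein-tagged SRC-2 peptide (200 nM) and terbium anti-GST antibody (2 nM) were added. Finally, TR-FRET emission ratios were normalized against DMSO and T3 controls.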

[12] = target: Retinoic acid receptor RXR-alpha (Homo sapiens) (UniProt P19793); test: TOX21_TR_RXR_BLA_Agonist_Followup_ratio: Tox21 Thyroid Hormone Receptor beta Retinoid X Receptor alpha (RXRa) Agonism Beta-lactamase (BLA) Follow-Up Assay, Ratio (AID 2283968)
Sequence of Retinoic acid receptor RXR-alpha (Homo sapiens) (P19793 whole entry, looked up): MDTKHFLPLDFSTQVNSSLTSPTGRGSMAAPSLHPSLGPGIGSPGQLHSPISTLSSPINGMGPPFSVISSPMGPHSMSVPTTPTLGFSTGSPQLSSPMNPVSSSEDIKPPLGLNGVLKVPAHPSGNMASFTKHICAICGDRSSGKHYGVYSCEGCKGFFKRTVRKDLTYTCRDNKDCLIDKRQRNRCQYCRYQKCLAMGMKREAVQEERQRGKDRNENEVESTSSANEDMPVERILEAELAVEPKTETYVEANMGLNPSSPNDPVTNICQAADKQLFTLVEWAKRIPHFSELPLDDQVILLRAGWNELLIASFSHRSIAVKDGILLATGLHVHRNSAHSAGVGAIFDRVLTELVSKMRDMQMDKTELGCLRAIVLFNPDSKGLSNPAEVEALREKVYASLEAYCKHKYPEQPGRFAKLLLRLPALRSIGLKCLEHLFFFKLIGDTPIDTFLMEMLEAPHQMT
In short: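 Read-out: blue/green (460:530 nm) FRET ratio from cleaved vs uncleaved CCF4 substrate, fitted for gain of signal relative to DMSO. Cells: HEK293T with RXRa-UAS-bla reporter; 16 h compound exposure, 11 concentrations, triplicate.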

[13] = TOX21_TR_RXR_BLA_Agonist_Followup_viability: Viability Assessment in the Tox21 Thyroid Hormone Receptor beta Retinoid X Receptor alpha (RXRa) Agonism Beta-lactamase (BLA) Follow-Up Assay (AID 2283970)
In short: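 CellTiter-Glo ATP quantitation as viability read-out in RXRa-bla HEK293T cells (2,500/well, charcoal-stripped 2% FBS medium), 16h compound incubation at 37C. Loss of signal versus DMSO taken as cytotoxicity, analyzed by bidirectional curve fitting.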

[14] = CCTE_Harrill_HTTr_Viability_MCF7: CCTE's 6-hour Cell Viability Assessment for the High-Throughput Transcriptomics (HTTr) Platform, in MCF-7 cells cultured in DMEM + 10% fetal bovine serum, Harrill Lab (AID 2284010; active means hit-call score of the fitted dose curve at least 0.9, where 1 is the maximum; inactive means score below 0.9)
In short: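 PI exclusion, high-content imaging; 8-pt dilution series, 6 h exposure; bidirectional fit vs DMSO (neg. ctrl/baseline); gain of signal = loss of membrane integrity.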

[15] = CCTE_Harrill_HTTr_CellCount_MCF7: CCTE's Cell Proliferation Assessment for the High-Throughput Transcriptomics (HTTr) Platform, Harrill Lab (AID 2284012);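 further: count of Hoechst-stained nuclei per well by high-content imaging in MCF-7 cells; cells exposed to compound for six hours; intended direction is loss of nuclei count meaning fewer cells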
In short: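 Readout: Hoechst nuclear count by high-content imaging. MCF-7, 8-point dilution series, 6 h exposure. Bidirectional fit vs DMSO baseline.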

[16] = target: Cellular tumor antigen p53 (Homo sapiens) (UniProt P04637); test: TOX21_p53_BLA_p4_ratio: Tox21 HCT-116 p53 Agonism Beta-lactamase Assay, Ratio, Phase 4 (AID 2283601)
In short: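 HCT-116 p53 beta-lactamase reporter cells (4000/well) preincubated 5 h, then compound (217-fold dilution of DMSO stock) for 16 h at 37C. CCF4-AM substrate added 2 h at room temperature; 460/530 nm emission ratio fitted upward versus DMSO.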

[17] = CCTE_Harrill_HTTr_Apoptosis_MCF7: CCTE's 6-hour Apoptosis Assessment for the High-Throughput Transcriptomics (HTTr) Platform, in MCF-7 cells cultured in DMEM + 10% fetal bovine serum, Harrill Lab (AID 2284011; active means hit-call score of the fitted dose curve at least 0.9, where 1 is the maximum; inactive means score below 0.9)
In short: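 Read-out: CellEvent Caspase 3/7 Green signal by high content imaging, gain-of-signal indicating apoptosis. MCF-7 cells, DMEM + 10% FBS, eight-point dilution series, 6 h exposure. Curves fitted bidirectionally relative to DMSO negative control.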

CNC(=O)ON=C(CSC)C(C)(C)C
outcome [1]: inactive
outcome [2]: inactive
outcome [3]: inactive
outcome [4]: inactive
outcome [5]: inactive
outcome [6]: inactive
outcome [7]: inactive
outcome [8]: inactive
outcome [9]: inactive
outcome (THRA (gene 7067)): inactive
outcome (THRB (gene 7068) [10]): inactive
outcome (THRB (gene 7068) [11]): inactive
outcome [12]: inactive
outcome [13]: inactive
outcome [14]: inactive
outcome [15]: inactive

CC(C)OC(=O)Cc1ccccc1
outcome [1]: inactive
outcome [2]: inactive
outcome [3]: inactive
outcome [4]: inactive
outcome [5]: inactive
outcome [6]: inactive
outcome [16]: inactive

Oc1ccc(C2(c3ccc(O)cc3)CCCCC2)cc1
AC50 [1]: 72.1 µM (active)
AC50 [2]: 83.2 µM (active)
AC50 [3]: 44.1 µM (active)
AC50 [4]: 83.7 µM (active)
AC50 [5]: 46.3 µM (active)
AC50 [6]: 82.3 µM (active)
AC50 [7]: 74 µM (active)
AC50 [16]: 82.9 µM (active)
outcome [14]: inactive
outcome [17]: inactive

CCOP(=O)(OCC)SCCSCC (tested in a mixture with another compound)
outcome [1]: inactive
outcome [2]: inactive
outcome [3]: inactive
outcome [4]: inactive
outcome [5]: inactive
outcome [6]: inactive
outcome [16]: inactive

Cc1cc(C(C)(C)c2cc(C)c(O)c(C)c2)cc(C)c1O
AC50 [1]: 44.8 µM (active)
AC50 [2]: 20.7 µM (active)
outcome [3]: inactive
AC50 [4]: 18.8 µM (active)
AC50 [5]: 57.2 µM (active)
AC50 [6]: 58.5 µM (active)
AC50 [7]: 83.3 µM (active)
AC50 [16]: 74.3 µM (active)

O=[Se]=O
AC50 [1]: 16.1 µM (active)
AC50 [2]: 2.8 µM (active)
AC50 [3]: 7.66 µM (active)
AC50 [4]: 0.777 µM (active)
AC50 [5]: 21 µM (active)
outcome [6]: inactive
AC50 [16]: 4.23 µM (active)

N#CCCSCCC#N
outcome [1]: inactive
outcome [2]: inactive
outcome [3]: inactive
outcome [4]: inactive
outcome [5]: inactive
outcome [6]: inactive
outcome [16]: inactive

CC[n+]1c(-c2ccccc2)c2cc(N)ccc2c2ccc(N)cc21
outcome [1]: inactive
AC50 [2]: 1.43 µM (active) and 9.38 µM (active) and 2.95 µM (active)
outcome [3]: inactive
AC50 [4]: 3.51 µM (active) and 14.1 µM (active) and 6.74 µM (active)
outcome [5]: inactive
AC50 [6]: 2.77 µM (active) and 8.85 µM (active) and 4.7 µM (active)
outcome [7]: inactive
AC50 [16]: 1.93 µM (active) and 9.2 µM (active) and 3.86 µM (active)
